HT1080 IDH1KD tx: toxicity to HT-1080 IDH1 knockdown cells (counter line); HT-1080 IDH1 knockdown viability, ATP luminescence, 48 h; Potency, µM (doses to about 46.1 µM), for inactives: at the highest dose activity, negative = toxicity, usual class: cytotoxic; hit rate 2% among 360,000; AID 686971;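 further: 0% = DMSO wells and -100% = cell-free medium wells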
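Knockdown cells (IDH1KD HT-1080) received compounds 2 h after plating at 750 cells/well and were kept 48 h at 37 °C in 5% FBS RPMI. A CellTiter-Glo luminescence read gave % activity for curve fitting.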
KB-3-1 cytotox: KB-3-1 parental cell cytotoxicity; KB-3-1 viability, CellTiter-Glo ATP luminescence, 72 h; Potency, µM (top dose mostly 46.1 µM), usual class: cytotoxic; hit rate 1.4% among 400,000; AID 1347075; further: on the % scale 0 is the no-effect control and ±100 the full control effect; nearly all actives have a fitted effect of over 60% in size
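Here the drug-naive KB-3-1 line serves as comparator for MDR sub-line selectivity; cells received compound titrations, 72 h at 37 °C, then CellTiter-Glo readout.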
ATXN2 expr inh: reduces ATXN2 reporter expression in HEK-293 cells | HEK-293 ATXN2-luciferase reporter, luminescence, 24 h | Potency, µM (doses to about 57 µM), for inactives: at the highest dose activity change, negative = inhibition, most hits filed as inhibitors | hit rate 0.72% among 360,000 | AID 1745845; further: on the % scale 0 is the no-effect control and ±100 the full control effect; nearly all actives have a fitted effect of over 55% in size
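qHTS (up to 57 uM final) was run with 24 h compound exposure of reporter cells at 37 °C. Each well was multiplexed: SteadyGlo luminescence measured ATXN2-luciferase expression after a fluorogenic Gly-Phe-AFC viability readout (25 uM final).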
S2 tox: cell viability loss in ATXN counter-screen; hit rate 0.49% among 400,000; Potency, µM (titrated, usually from 56.7 µM), actives largely listed as cytotoxic; S2 cells (HEK-293 line with an ATXN2-luciferase reporter) viability, CellTiter-Fluor protease fluorescence, 24 h; further: nearly all actives have a fitted effect of over 40% in size
HT1080-NT tox: kills 2HG-producing HT-1080-NT fibrosarcoma cells | HT-1080-NT fibrosarcoma viability, CellTiter-Glo ATP luminescence, 48 h | Potency, µM (highest dose often 46.1 µM), for inactives: top-dose activity, negative = less viability, hits mostly cytotoxic | hit rate 1.6% among 360,000;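 further: NT is the 2HG producing partner of a matched IDH1 knockdown line; 0% = DMSO-treated cells and -100% = media-only wells without cells; nearly all actives have a fitted effect of over 55% in size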
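750 cells/well, RPMI + 5% FBS; 2 h settle, compound pin-transfer, 48 h at 37 degrees C. CellTiter-Glo 10 min RT, luminescence. Normalized to DMSO and media-only wells.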
KB-V1 MDR tox: KB-V1 MDR subline cytotoxicity. KB-V1 MDR cells viability, CellTiter-Glo, 72 h. hit rate 3.4% among 400,000. Potency, µM (series often up to 46.1 µM), most hits filed as cytotoxic; further: on the % scale 0 is the no-effect control and ±100 the full control effect; nearly all actives have a fitted effect of over 60% in size
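qHTS viability screen in drug-selected KB-V1 MDR cells: 72 h compound treatment at 37 degrees C, ATP luminescence end point.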
Starred values were filed as active, the others as inactive; i = inactive; ? = inconclusive; . = no result shown; ! = not active in a repeat. Rows were chosen to be rich in hits. Some 6.2% of all compounds tested hit in one or more screens of this group. The call rests on the fitted dose curve; in most records, active means well fitted curve in the direction sought with a large enough effect; inconclusive means small, poorly fitted or top-dose-only effect, or another doubt; inactive means no such curve, though single readings can be large; an effect the other way counts as inactive or inconclusive. Potency means the concentration at half of the fitted maximal effect.

SMILES | HT1080 IDH1KD tx | KB-3-1 cytotox | ATXN2 expr inh | S2 tox | HT1080-NT tox | KB-V1 MDR tox
Cc1ccc(Nc2nc(Cl)c(C=O)s2)cc1Cl | ? | ? | 8% | . | 18µM* | i
C=CCC[C@H](Cc1ccc(F)cc1)C(=O)OC[C@H](Cc1c[nH]c2ccccc12)NC(=O)[C@@H](CC=C)CC(=O)N[C@H](CO)Cc1ccccc1 | 18µM* | ? | 0% | ? | 21µM* | i
CC(=O)Nc1cccc(Oc2cc(C#N)c(C#N)cc2N2CCCCCC2)c1 | ? | ? | -35% | ? | ? | 23µM*
O=S(=O)(Nc1cccc(-n2cnnn2)c1)c1cc(Br)ccc1Br | -25% | i | -16% | i | -20% | 5.8µM*
COc1cccc(C(c2sc3nc(-c4ccco4)nn3c2O)N2CCC(C)CC2)c1 (centres undefined) | . | i | 2% | ? | . | i
CC(C)(C)c1ccc(OCC(=O)NNC(=S)NC(=O)c2ccccc2[N+](=O)[O-])c(Br)c1 | 18µM* | ? | -17% | i | ? | ?
CCN1CCN(Cc2ccc(NC(=O)c3ccc(C)c(NC(=O)c4nccnc4N)c3)cc2C(F)(F)F)CC1 | ? | i | 28µM* | ? | ? | i
CCC1C(=O)N(c2nc(C)cc(C)n2)N=C1C (centres undefined) | 8% | i | 5% | i | 5% | ?
CCOc1ccc(-n2ccnc2SCC(=O)N2CCCc3ccccc32)cc1 | -5% | i | -12% | i | -5% | 12µM*
CC(C)CCn1c(N)c(S(=O)(=O)c2cccs2)c2nc3ccccc3nc21 | ? | i | 18µM* | ? | 22µM* | 21µM*
CCc1ccc2c(c1)C(=O)C(=O)N2CCS(=O)(=O)c1ccccc1 | 0% | i | . | i | -8% | i
Nc1ccc2c(c1)nnn2-c1ccccc1 | 2% | i | 8% | i | 1% | i
N#CC1=C(SCC(=O)Nc2ccccc2)NC(=O)CC1c1ccco1 (centres undefined) | ? | ? | 48% | i | 14µM* | 15µM*
O=C(CSC1=Nc2ccccc2C2CC=NN12)NCc1ccco1 (centres undefined) | 7.3µM* | ? | -12% | i | ? | ?
Cc1ccccc1C[n+]1cccc2ccccc21 | -9% | ? | -3% | i | 23% | i
CCOc1ccc(NC(=O)CSc2ncc3c(n2)-c2ccccc2N(C)S3(=O)=O)cc1 | . | i | 0% | i | . | i
COc1ccc(CCn2c3c(c(=O)[nH]c2=S)CN(Cc2ccccc2)CN3)cc1OC | -15% | . | . | . | -1% | .
Cc1cccc(C(c2sc3nc(-c4ccco4)nn3c2O)N2CCOCC2)c1 (centres undefined) | . | i | -1% | i | . | ?
Cc1ccccc1OCCNc1cc(N2CCCCC2)ccc1[N+](=O)[O-] | -19% | i | 11% | ? | -14% | ?
O=C(CSC1=Nc2ccccc2N=C(c2ccc(F)cc2)C1)Nc1ccc(Cl)cc1 | . | i | 4% | i | . | i
COc1ccc(-c2nnc3c4ccccc4c(C)nn23)cc1S(=O)(=O)N1CCN(CCO)CC1 | 8.9µM* | ? | -13% | i | ? | ?
COc1ccc(/C=N/NC(=O)c2cccc(NC(=O)c3ccccc3Cl)c2)cc1 | 2.3µM* | 16µM* | 13% | ? | 5.8µM* | i
Cc1ccc(N[S+](=O)([O-])c2cc3c(cc2CCc2ccccc2)NC(=O)CO3)cc1C | . | i | . | . | . | i
CN(C)S(=O)(=O)c1ccc(Nc2ccc(-c3ccc4c(c3)OCCO4)nn2)cc1 | -2% | i | 1% | i | 7% | i
COc1ccc(C(=O)Nc2cc(-c3nc4ncccc4o3)ccc2C)cc1Br | . | i | 1% | ? | . | i
SMILES | HT1080 IDH1KD tx | KB-3-1 cytotox | ATXN2 expr inh | S2 tox | HT1080-NT tox | KB-V1 MDR tox
Cc1cccc(NC(=O)c2n[nH]c([N+](=O)[O-])c2Br)c1C | 26µM* | ? | ? | ? | ? | ?
CCN(CC)CCNC(=O)c1ccc(NC(=O)c2ccc(Cl)c(S(=O)(=O)N3CCCCCC3)c2)cc1 | 21µM* | ? | ? | i | ? | i
O=[N+]([O-])c1cccc(/C=N\N=C2c3ccccc3-c3ccccc32)c1O | 6% | ? | ? | i | 3% | 18µM*
COc1ccc(C2NC(=S)NC(C)=C2C(=O)c2ccccc2)cc1OC (centres undefined) | 8% | ? | -7% | i | 2% | 13µM*
COc1ccc(CC(=O)NC2CCCc3ccccc32)cc1 (centres undefined) | 7% | i | -15% | . | 13% | ?
Cc1cccc2c1-c1sc(C(=O)NCCCN3CCCC(C)C3)cc1CO2 (centres undefined) | 21µM* | i | 35µM* | ? | 21µM* | i
CCCCN(CC)Cc1ccc(CNC(=O)Nc2ccccc2)o1 | 14µM* | i | -17% | i | 1% | i
Cc1ccc(-c2nc(C=Nc3ccc(O)cc3)c(O)o2)cc1 | ? | i | . | i | ? | ?
Cc1ccc(/C=N/N2CCN(c3ccccn3)CC2)cc1 | 14% | i | 23% | i | 11% | i
CCOC(=O)CNC(=O)c1sc2ncnc(N3CCc4ccccc4C3)c2c1C | -21% | i | 5% | i | -11% | 15µM*
Cc1cc(F)ccc1NC(=O)c1csc2c1CCC(C)C2 (centres undefined) | . | i | 58% | i | . | i
O=C(Nc1ccc(N2CCN(C(=O)c3cccs3)CC2)c(Cl)c1)c1ccco1 | ? | ? | -16% | i | -4% | 3.7µM*
CCOc1ccc(NC(=O)CSc2nnc(C3CC3)n2C2CC2)cc1 | 17% | i | -7% | i | 9% | 13µM*
Cc1csc(C(C#N)C(=O)c2cc3ccccc3o2)n1 (centres undefined) | ? | ? | -18% | ? | ? | 21µM*
Cc1cccc(OCC(=O)N/N=C/c2ccc3c(c2)OCO3)c1 | -1% | i | 8% | i | 1% | i
COc1cc(=O)n2c(c1C(=O)NCc1ccc3c(c1)OCO3)CCN(C(=O)c1ccccc1F)CC2 | . | . | . | i | . | .
O=C(NNc1ccc([N+](=O)[O-])cc1)c1ccco1 | -9% | i | 3% | i | -1% | i
CC(=O)c1ccc(N2CCN(C(=O)c3ccccc3SCC(=O)NCc3ccco3)CC2)c(F)c1 | -7% | i | 7% | i | -8% | 21µM*
S=C(NCc1ccco1)Nc1ccc(Br)cc1Cl | -21% | ? | 56% | i | -25% | i
Cc1ccc(C(CC(=O)Nc2ccc(C)cc2C)N2Cc3ccccc3C2=O)cc1 (centres undefined) | . | ? | ? | i | . | i
CC1(C)CCC[C@@]2(C)[C@@H]1CC[C@@]1(C)OC(=O)C[C@H]21 | . | . | -16% | . | . | .
CC(C)CC(=NNC(=O)c1ccncc1)c1cc(Cl)ccc1O | 0.82µM* | ? | 2.8µM* | ? | ? | ?

Bioassay records as filed in PubChem BioAssay.
